Here are results for 5 compounds from PubChem BioAssay.

The source made the active and inactive calls.

Experiment [1] has as its target Albumin (Bos taurus) (UniProt P02769). The experiment is described as follows: bovine serum albumin binders on microarray, profiling panel, artefact control for SMM control protein annotation, biochemical, small-molecule microarray, Alexa647 label, 635/667 nm fluorescence (AID 1118).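 Further: score merges 667 nm emission intensity and signal-to-noise per printed compound spot.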 The settings on record: BSA-A647 binding, fluorescence 635 nm, higher = more signal.

Experiment [2] in a line: small-molecule microarray binders of probe aXIP, primary screen, biochemical, NeuroSMM set, 635/667 nm fluorescence (AID 1119).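 Further: probe is the protein aXip251-270 applied at 1 µg/mL to compound-printed slides; binding of probe to printed compounds measured as 667 nm fluorescence plus signal to noise.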 The settings on record: higher = more signal, called active from +8 up or from −8 down.
A short description of experiment [3]: small-molecule binders of probe aNOTCH3, primary screen, biochemical, small-molecule microarray, 635/667 nm fluorescence (AID 1120).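 Further: probe is a biotin-tagged antibody raised against NOTCH3 rather than NOTCH3 protein; score merges spot fluorescence near 667 nm with spot signal to noise.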 The following applies: higher = more signal.
Experiment [4] is described as follows: small-molecule binders of probe aNOTCH2, primary screen, biochemical, small-molecule microarray, 635/667 nm fluorescence (AID 1121).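 Further: score merges feature fluorescence read at 667 nm with its signal to noise.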 The settings on record: higher = more signal.
The target of experiment [5] is Carbonic anhydrase 2 (Homo sapiens) (UniProt P00918). As to the kind of experiment: CAII small-molecule binders, profiling panel, biochemical, small-molecule microarray, Alexa647-labelled CAII (AID 1122). The following applies: CAII-A647 binding fluorescence, higher = more signal.
Experiment [6] can be described thus: COS7 lysate on small-molecule microarray, probe aHis, 635 nm (AID 1123).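 Further: z-score combines 667nm fluorescence intensity with signal-to-noise per printed compound spot.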 The following applies: COS7 cell lysate, fluorescence, higher = more signal.
The nature of experiment [7]: compound binding in COS7 lysate, probe aLAP1, primary screen, cell lysate, small-molecule microarray (AID 1124).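 Further: lysate comes from COS7 cells expressing LAP1 and is applied at 0.3 µg/mL; score merges spot fluorescence near 667 nm with signal-to-noise over triplicate slides.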 The settings on record: probe aLAP1, fluorescence, higher = more signal.
Experiment [8] deals with Sam68 (KHDRBS1). As to the kind of experiment: Sam68 small-molecule binders, primary screen, biochemical, small-molecule microarray, 635 nm fluorescence (AID 1125).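 Further: score merges 667 nm channel intensity with signal to noise over triplicate slides.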 The settings on record: small-molecule microarray binding, higher = more signal.
The subject of experiment [9] is Chordin-like protein 2 (CHRDL2). As to the kind of experiment: CHRDL2 small-molecule binders, primary screen, biochemical, small-molecule microarray, 635 nm fluorescence (AID 1126).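 Further: printed compound slides probed with Chrdl2 protein at 4 µg/mL for 1 h at 4 C; score merges 667 nm emission intensity with signal to noise over three replicate slides.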 The settings on record: small-molecule microarray binding, fluorescence 635 nm; higher = more signal.
Experiment [10] concerns the target Concanavalin-A (Canavalia ensiformis) (UniProt P02866). The experiment is described as follows: ConA small-molecule binders, primary screen, artefact control for SMM control protein annotation, biochemical, small-molecule microarray, Alexa647 label, 635 nm (AID 1127).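 Further: z combines 667 nm emission intensity with signal-to-noise across three replicate slides.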 The settings on record: ConA-A647 binding fluorescence, higher = more signal.
A short description of experiment [11]: anti-His antibody binders, primary screen, artefact control for SMM control protein annotation, biochemical, small-molecule microarray, 635 nm fluorescence (AID 1128).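 Further: score merges feature fluorescence with signal-to-noise for each printed compound spot.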 The settings on record: anti-His Alexa647 antibody binding, higher = more signal.
Experiment [12] has as its system Human papillomavirus type 1a E7 protein (residues 1-88). As to the kind of experiment: HPV1a E7 small-molecule binders, primary screen, biochemical, small-molecule microarray, residues 1-88, 635 nm (AID 1129). The settings on record: small-molecule microarray binding, fluorescence 635 nm; higher = more signal.
In experiment [13] the target is Focal adhesion kinase 1 (Homo sapiens) (UniProt Q05397). The experiment is described as follows: small-molecule microarray binders of FAK, primary screen, biochemical, 635/667 nm fluorescence, BSA, DTT (AID 1130).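 Further: composite of spot emission at 667 nm and signal to noise over triplicate slides.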 The settings on record: PTK2 binding, 635 nm fluorescence, higher = more signal.
The test system of experiment [14] is Fibrinogen (Alexa647-labelled). As to the kind of experiment: fibrinogen binders on compound microarrays, profiling panel, artefact control for SMM control-protein annotation, biochemical, small-molecule microarray, 635/667 nm fluorescence (AID 1131).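 Further: z-score merges 667 nm fluorescence with per-spot signal-to-noise over triplicate slides.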 The settings on record: fibrinogen-A647 binding fluorescence, higher = more signal.
Experiment [15] concerns the target Follistatin (Homo sapiens) (UniProt P19883). The experiment is described as follows: follistatin binders on small-molecule microarrays, primary screen, biochemical, small-molecule microarray, 635/667 nm fluorescence (AID 1132). The settings on record: FST binding, 635 nm fluorescence, higher = more signal.
For experiment [16], the target named is Fibroblast growth factor 2 (Homo sapiens) (UniProt P09038). The experiment is described as follows: FGF2 binders on small-molecule microarrays, primary screen, biochemical, small-molecule microarray, 635/667 nm fluorescence (AID 1133). The following applies: small-molecule microarray binding, FGF2, fluorescence 635/667; higher = more signal.
The nature of experiment [17]: mitochondrial membrane potential change in A549 cells, profiling panel, cell-based, JC-1 fluorescence, basal, 24 h, 100 nL (AID 1138).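 Further: A549 lung adenocarcinoma cells under basal conditions with no added stimulus; test concentration not given here.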 The following applies: higher = more signal.
Experiment [18] relates to Lefty1. The experiment is described as follows: Lefty1 binders on small-molecule microarrays, primary screen, biochemical, small-molecule microarray, 635/667 nm fluorescence (AID 1139). The settings on record: small-molecule microarray binding, fluorescence 635/667; higher = more signal.
Experiment [19] deals with wheat germ agglutinin (Triticum aestivum), Alexa647-labelled. As to the kind of experiment: wheat germ agglutinin binders on compound microarrays, profiling panel, artefact control for SMM control-protein annotation, biochemical, small-molecule microarray, 635/667 nm fluorescence (AID 1140).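 Further: score merges 667 nm feature emission with signal to noise over triplicate slides.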 The following applies: WGA-A647 binding, 635 nm fluorescence, higher = more signal.

For experiment [20], the target named is Luciferin 4-monooxygenase (Photinus pyralis) (UniProt P08659). As to the kind of experiment: firefly luciferase enzyme inhibitors, primary screen, biochemical, luminescence, purified enzyme, 2006 set (AID 1141).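 Further: cell-free assay with purified firefly luciferase at 100 ng per well in PBS; test concentration not given here.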 The settings on record: SteadyGlo luminescence, 30 min, higher = more signal, called active from +8 up or from −8 down.
Chain of Luciferin 4-monooxygenase (Photinus pyralis) (P08659 whole entry, looked up): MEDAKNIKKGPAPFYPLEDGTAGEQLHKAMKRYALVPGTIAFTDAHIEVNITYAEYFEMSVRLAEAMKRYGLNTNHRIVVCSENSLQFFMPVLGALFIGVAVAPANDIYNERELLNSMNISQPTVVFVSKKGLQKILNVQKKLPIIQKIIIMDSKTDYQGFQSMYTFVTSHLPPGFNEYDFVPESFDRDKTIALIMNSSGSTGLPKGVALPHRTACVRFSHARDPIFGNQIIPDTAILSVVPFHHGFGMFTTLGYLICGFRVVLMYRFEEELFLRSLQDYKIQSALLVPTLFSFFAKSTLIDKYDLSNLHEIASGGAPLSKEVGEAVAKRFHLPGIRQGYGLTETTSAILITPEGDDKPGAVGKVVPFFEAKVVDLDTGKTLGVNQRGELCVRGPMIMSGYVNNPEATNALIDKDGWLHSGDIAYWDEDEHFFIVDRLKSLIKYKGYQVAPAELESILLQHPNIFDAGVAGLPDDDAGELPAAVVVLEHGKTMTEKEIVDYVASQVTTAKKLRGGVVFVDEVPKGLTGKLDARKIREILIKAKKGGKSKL

Chain of Follistatin (Homo sapiens) (P19883 whole entry, looked up): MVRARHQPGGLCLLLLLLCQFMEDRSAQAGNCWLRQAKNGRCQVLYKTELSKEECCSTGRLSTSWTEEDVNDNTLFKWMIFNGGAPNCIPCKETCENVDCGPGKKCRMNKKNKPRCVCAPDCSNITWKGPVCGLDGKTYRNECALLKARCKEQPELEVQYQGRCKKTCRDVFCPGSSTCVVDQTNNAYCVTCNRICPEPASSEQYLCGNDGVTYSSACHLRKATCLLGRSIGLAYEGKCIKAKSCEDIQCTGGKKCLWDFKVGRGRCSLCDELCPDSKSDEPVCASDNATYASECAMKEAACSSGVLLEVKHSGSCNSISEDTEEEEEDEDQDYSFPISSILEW
Chain of Fibroblast growth factor 2 (Homo sapiens) (P09038 whole entry, looked up): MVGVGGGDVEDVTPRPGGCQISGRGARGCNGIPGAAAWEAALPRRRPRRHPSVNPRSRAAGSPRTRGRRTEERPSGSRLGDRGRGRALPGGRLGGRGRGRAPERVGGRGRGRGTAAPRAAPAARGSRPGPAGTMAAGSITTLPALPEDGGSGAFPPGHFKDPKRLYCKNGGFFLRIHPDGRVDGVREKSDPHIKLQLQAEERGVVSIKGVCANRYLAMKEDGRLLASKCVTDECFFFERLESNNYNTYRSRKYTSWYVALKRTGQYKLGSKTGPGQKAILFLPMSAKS
Chain of Focal adhesion kinase 1 (Homo sapiens) (Q05397 whole entry, looked up): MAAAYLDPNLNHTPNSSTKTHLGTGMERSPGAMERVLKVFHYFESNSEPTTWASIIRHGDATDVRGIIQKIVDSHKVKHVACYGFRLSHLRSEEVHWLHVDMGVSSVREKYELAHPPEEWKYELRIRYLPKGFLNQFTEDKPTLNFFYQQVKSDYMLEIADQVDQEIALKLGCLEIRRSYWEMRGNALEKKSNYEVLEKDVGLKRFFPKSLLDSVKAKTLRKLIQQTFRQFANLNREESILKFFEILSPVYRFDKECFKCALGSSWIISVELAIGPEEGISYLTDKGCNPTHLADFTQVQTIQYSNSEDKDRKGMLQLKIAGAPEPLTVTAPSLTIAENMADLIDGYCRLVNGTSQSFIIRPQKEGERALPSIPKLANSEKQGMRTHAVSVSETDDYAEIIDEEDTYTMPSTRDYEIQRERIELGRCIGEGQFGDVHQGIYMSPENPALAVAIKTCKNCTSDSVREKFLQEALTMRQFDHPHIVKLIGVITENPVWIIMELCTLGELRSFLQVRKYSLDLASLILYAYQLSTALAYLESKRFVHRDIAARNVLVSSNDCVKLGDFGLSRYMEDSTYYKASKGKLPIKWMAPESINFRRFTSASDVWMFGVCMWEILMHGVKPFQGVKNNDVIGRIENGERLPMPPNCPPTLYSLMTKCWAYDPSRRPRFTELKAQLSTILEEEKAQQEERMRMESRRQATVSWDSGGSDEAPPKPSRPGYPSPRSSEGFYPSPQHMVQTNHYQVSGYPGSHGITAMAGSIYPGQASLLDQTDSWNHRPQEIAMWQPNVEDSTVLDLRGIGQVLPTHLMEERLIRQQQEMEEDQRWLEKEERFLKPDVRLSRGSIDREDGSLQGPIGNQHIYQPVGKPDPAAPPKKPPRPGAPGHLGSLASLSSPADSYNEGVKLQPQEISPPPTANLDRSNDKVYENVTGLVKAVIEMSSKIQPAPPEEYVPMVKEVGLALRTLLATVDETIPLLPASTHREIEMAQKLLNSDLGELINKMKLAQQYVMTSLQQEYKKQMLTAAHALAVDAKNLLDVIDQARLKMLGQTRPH
Chain of Concanavalin-A (Canavalia ensiformis) (P02866 whole entry, looked up): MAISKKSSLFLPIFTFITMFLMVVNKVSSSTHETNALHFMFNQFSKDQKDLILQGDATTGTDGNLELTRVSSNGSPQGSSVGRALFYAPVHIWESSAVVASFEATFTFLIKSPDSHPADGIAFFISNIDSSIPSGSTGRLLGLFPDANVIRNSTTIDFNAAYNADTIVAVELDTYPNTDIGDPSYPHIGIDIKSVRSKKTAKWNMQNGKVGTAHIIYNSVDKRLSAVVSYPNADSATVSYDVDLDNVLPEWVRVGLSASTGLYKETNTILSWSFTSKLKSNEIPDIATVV
Chain of Albumin (Bos taurus) (P02769 whole entry, looked up): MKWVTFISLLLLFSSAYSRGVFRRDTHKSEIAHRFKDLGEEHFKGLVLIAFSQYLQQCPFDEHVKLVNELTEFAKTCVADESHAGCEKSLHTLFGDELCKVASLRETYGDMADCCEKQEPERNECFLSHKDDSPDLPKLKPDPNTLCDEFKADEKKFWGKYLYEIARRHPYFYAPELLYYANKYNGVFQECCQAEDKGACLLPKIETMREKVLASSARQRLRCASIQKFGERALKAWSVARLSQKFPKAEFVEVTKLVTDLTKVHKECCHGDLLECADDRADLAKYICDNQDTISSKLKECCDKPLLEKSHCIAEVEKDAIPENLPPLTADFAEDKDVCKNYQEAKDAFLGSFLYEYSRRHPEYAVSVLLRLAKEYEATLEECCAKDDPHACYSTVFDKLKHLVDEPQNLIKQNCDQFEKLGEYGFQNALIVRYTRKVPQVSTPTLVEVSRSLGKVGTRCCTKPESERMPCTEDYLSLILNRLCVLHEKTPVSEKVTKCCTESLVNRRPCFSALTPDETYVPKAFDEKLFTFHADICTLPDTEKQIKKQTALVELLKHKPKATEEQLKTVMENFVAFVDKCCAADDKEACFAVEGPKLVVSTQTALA

On to `O=C1[C@H]2CCn3c(=O)n(Cc4cc5c(cc4Cl)OCO5)c(=O)n3[C@H]2[C@H](O)[C@@H]2O[C@H]12`, for which the composite z-score in [1] was 0.662; in experiment [3], -0.15; in [4] it was -0.14; in [5], 0.29; in experiment [6] it was 0.242; in experiment [7], -0.14. Moreover, the composite z-score in experiment [8] was -0.435; in [9], 0.716; in experiment [10], -0.0737; in experiment [11] it was 0.85; in [12], -0.542; in experiment [13], -0.255. Moreover, the composite z-score in experiment [14] was 0.855; in [15], 0.596; in experiment [16], 0.299; in experiment [18], 0.298; in experiment [19] it was 0.176. Also, the composite Z-score in [2] was -0.0662 (inactive). Further, the z-score was -0.512 in [17] and -1.44 (inactive) in experiment [20].
For the compound `C#CCCCON=C1C[C@@H](O)[C@@H](O)[C@@H]2[C@@H]3C(=O)N([C@@H](C)c4ccccc4)C(=O)[C@@H]3CC[C@@H]12`, the composite z-score in [1] is 0.356; in [3] it was 0.114; in [4], -0.165; in [5] it was 0.717; in experiment [6], 0.0072; in experiment [7], 0.0247. Also, the composite z-score is -0.105 in [8]; -0.13 in experiment [9]; 0.123 in experiment [10]; -0.559 in [11]; -0.82 in experiment [12]; -0.0567 in experiment [13]. In addition, the composite z-score in experiment [14] was -0.181; in experiment [15], -0.326; in experiment [16], -0.141; in [18], -0.32; in experiment [19] it was 0.0859. The composite Z-score in experiment [2] was -0.51 (inactive). The z-score in experiment [17] was -0.683; in [20], 0.993 (inactive).
For `CC(CCC(=O)OC[C@H]1O[C@H](C#Cc2ccccc2)C=C[C@@H]1Oc1ccc(C)cc1)=NOC(C)CN1CCCc2nc(C)c(C)cc21` (stereo not given in full), the composite z-score in experiment [1] was 0.412; in [3], -0.0647; in experiment [4] it was -0.0793; in experiment [5] it was -0.0994; in [6] it was 1.12; in experiment [7], -0.114. The composite z-score turned out to be 1.14 in experiment [8]; 0.281 in experiment [9]; 0.924 in experiment [10]; 1.09 in [11]; 0.886 in experiment [12]; 0.659 in experiment [13]. Also, the composite z-score came to 0.564 in experiment [14]; 0.686 in [15]; 0.507 in experiment [16]; 0.596 in experiment [18]; 0.418 in experiment [19]. In addition, the composite Z-score in experiment [2] is -0.266 (inactive). In addition, the z-score in experiment [17] is 0.238; in experiment [20], 0.0139 (inactive).
As to `CC(=O)OC[C@H]1O[C@@H](ON=C(C)CCC(=O)OC[C@H]2O[C@H](C#Cc3ccccc3)C=C[C@@H]2Oc2ccc(C)cc2)[C@H](OC(C)=O)[C@@H](OC(C)=O)[C@@H]1OC(C)=O`, the composite z-score in experiment [1] is 0.635; in experiment [3], 0.0493; in experiment [4] it was -0.0714; in [5], 0.273; in experiment [6], 0.989; in [7] it was 0.0582. Also, the composite z-score in experiment [8] is 1.3; in experiment [9], 0.549; in experiment [10], 0.943; in experiment [11], 0.48; in [12], 0.843; in [13], 0.108. Besides, the composite z-score in [14] was 0.705; in [15] it was 0.753; in experiment [16] it was 1.26; in experiment [18] it was 0.648; in experiment [19], 0.307. The composite Z-score in experiment [2] was -0.0164 (inactive). In addition, the z-score in [17] was 1.08; in experiment [20], -0.305 (inactive).
As to `CC(C)[C@@H](OCc1ccccc1)[C@H](C)C=NO[C@H](C)c1cn([C@@H]2COC[C@H]2O)nn1`, the composite z-score was 0.378 in [1]; 0.307 in experiment [3]; -0.156 in [4]; -0.133 in experiment [5]; 0.811 in experiment [6]; 0.388 in [7]. Besides, the composite z-score in [8] was 1.3; in experiment [9], 0.0507; in experiment [10], 0.584; in experiment [11] it was 0.0202; in experiment [12], 0.693; in experiment [13], 0.279. In addition, the composite z-score in [14] is 0.0524; in experiment [15], 0.229; in experiment [16] it was 0.422; in experiment [18], 0.957; in [19], -0.0886. Also, the composite Z-score in experiment [2] is -0.0641 (inactive). For the same compound, the z-score in [17] was -0.245; in experiment [20], 1.06 (inactive).
